Results: PubChem BioAssay (Tox21)
Values joined by “and” are separate entries in the source; they are usually repeats but may differ in a detail not shown here. Identical values can stand only once. Inconclusive results are not listed. Entries that show only a call come without a potency. Some compounds were tested as several samples or in several runs, with calls that do not always agree. Active and inactive are the calls of the source. Unless noted, the call rests on the fitted dose curve; in most records, active means well fitted curve in the direction sought with a large enough effect in the repeat runs; inconclusive means weak or mixed curves; inactive means no such curve, though single readings can be large; an effect the other way counts as inactive or inconclusive.

Columns and labels:
[1] = qHTS assay to identify small molecule antagonists of the glucocorticoid receptor (GR) signaling pathway - cell viability counter screen (AID 720693); further: nearly all actives have a fitted effect of over 55% in size
[2] = qHTS assay for identifying genotoxic compounds that show differential cytotoxicity against isogenic chicken DT40 cell lines with known DNA damage response pathways - wild type cell line (AID 743012); further: nearly all actives have a fitted effect of over 60% in size; further: potency means the concentration at half of the fitted maximal effect
Summary of the method: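 Endpoint: CellTiter-Glo luminescence, 30 min RT. Cells: wild type DT40, 300/well. Exposure: compounds in DMSO, 40 h, 37 C/5% CO2, after ~0.5 h pre-incubation.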

[3] = qHTS assay for identifying genotoxic compounds that show differential cytotoxicity against isogenic chicken DT40 cell lines with known DNA damage response pathways - Rev3 mutant cell line (AID 743014); further: nearly all actives have a fitted effect of over 55% in size; further: potency means the concentration at half of the fitted maximal effect
[4] = qHTS assay for identifying genotoxic compounds that show differential cytotoxicity against isogenic chicken DT40 cell lines with known DNA damage response pathways - Rad54/Ku70 mutant cell line (AID 743015); further: nearly all actives have a fitted effect of over 60% in size; further: potency means the concentration at half of the fitted maximal effect
[5] = qHTS assay to identify small molecule antagonists of the androgen receptor (AR) signaling pathway using the MDA cell line - cell viability counter screen (AID 743041; further: nearly all actives have a fitted effect of over 45% in size)
Summary of the method: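 In this qHTS counter assay, fluorescence intensity after CellTiter-Fluor addition indicated viability of MDA-kb2 AR-luc cells given compounds and R1881 for 16 h at 37C.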

[6] = qHTS assay to identify small molecule antagonists of the thyroid receptor (TR) signaling pathway (AID 743065); further: nearly all actives have a fitted effect of over 55% in size; further: potency means the concentration at half of the fitted maximal effect
Summary of the method: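 GH3.TRE-Luc rat pituitary cells carrying two TR response elements driving luciferase were plated for 4 h, given compound plus 1 nM T3 (final), and incubated 23.5 h at 37 C. ONE-Glo luminescence measured reporter inhibition; CellTiter-Fluor fluorescence tracked cytotoxicity.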

[7] = system: thyroid hormone receptor (rat, GH3 cells); experiment: qHTS assay to identify small molecule agonists of the thyroid receptor (TR) signaling pathway (AID 743066; calls by dose curve)
[8] = qHTS assay to identify small molecule antagonists of the estrogen receptor alpha (ER-alpha) signaling pathway - cell viability counter screen (AID 743074; calls by dose curve;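 further: HEK293 cells carrying ER-alpha-UAS-bla reporter stimulated with 17beta-estradiol; nearly all actives have a fitted effect of over 45% in size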)
[9] = qHTS assay to identify small molecule antagonists of the estrogen receptor alpha (ER-alpha) signaling pathway using the BG1 cell line - cell viability counter screen (AID 743081);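 further: compound given together with 17beta-estradiol as the ER stimulus; series mostly up to about 70 µM; nearly all actives have a fitted effect of over 45% in size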
Aromatase (Homo sapiens) = Aromatase (Homo sapiens) (UniProt P11511); experiment: qHTS assay to identify aromatase inhibitors (AID 743083); further: series mostly up to about 70 µM; nearly all actives have a fitted effect of over 55% in size
[10] = biological target: Estrogen receptor (Homo sapiens) (UniProt P03372); experiment: qHTS assay to identify small molecule agonists of the estrogen receptor alpha (ER-alpha) signaling pathway (AID 743075; calls by dose curve;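 further: HEK293 GripTite cells with ER-alpha and UAS-driven beta-lactamase reporter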; further: potency means the concentration at half of the fitted maximal effect)
[11] = biological target: Estrogen receptor (Homo sapiens) (UniProt P03372); experiment: qHTS assay to identify small molecule agonists of the estrogen receptor alpha (ER-alpha) signaling pathway using the BG1 cell line (AID 743079); further: nearly all actives have a fitted effect of over 20% in size; further: potency means the concentration at half of the fitted maximal effect
[12] = qHTS assay to identify small molecule antagonists of the estrogen receptor alpha (ER-alpha) signaling pathway using the BG1 cell line (AID 743080; calls by dose curve;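 further: BG1 cells stimulated with 17beta-estradiol alongside compound; series mostly up to about 70 µM; nearly all actives have a fitted effect of over 25% in size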)
Summary of the method: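 After 5 days in phenol-red-free 10% charcoal-stripped FBS medium, BG1-Luc-4E2 cells were seeded, left 24 h at 37 C, co-treated with compounds and 17beta-estradiol for 21.5 h, then assayed for viability and luciferase.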

[13] = qHTS assay to identify small molecule antagonists of the androgen receptor (AR) signaling pathway - cell viability counter screen (AID 743033; further: nearly all actives have a fitted effect of over 45% in size; further: potency means the concentration at half of the fitted maximal effect)
[14] = qHTS assay to identify small molecule antagonists of the thyroid receptor (TR) signaling pathway - cell viability counter screen (AID 743064); further: nearly all actives have a fitted effect of over 50% in size; further: potency means the concentration at half of the fitted maximal effect
Summary of the method: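 GH3.TRE-Luc rat pituitary cells dosed after 4 hr plating, co-stimulated with T3 at 1 nM final, incubated 23.5 h at 37 C. Viability measured in the same wells by CellTiter-Fluor fluorescence after 30 min further at 37 C.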

[15] = biological target: Estrogen receptor (Homo sapiens) (UniProt P03372); experiment: qHTS assay to identify small molecule antagonists of the estrogen receptor alpha (ER-alpha) signaling pathway (AID 743069; active means well fitted curve in the direction sought with a large enough effect in the signal ratio in the repeat runs, not every such curve was filed as active; the % refers to the signal ratio)
Summary of the method: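 A 17beta-estradiol challenge was applied right after compound transfer to ER-alpha-UAS-bla HEK293 cells previously kept in charcoal-stripped serum. Plates stood 18 hr at 37C and 5% CO2; fluorescence was read following 2 hr FRET substrate loading at room temperature.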

[16] = biological target: Androgen receptor (Homo sapiens) (UniProt P10275); experiment: qHTS assay to identify small molecule antagonists of the androgen receptor (AR) signaling pathway (AID 743035; active means well fitted inhibition curve with a large enough effect in the signal ratio in the repeat runs, not every such curve was filed as active; the % refers to the signal ratio)
Summary of the method: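 R1881 agonist challenge of a HEK293 UAS-beta-lactamase AR reporter line in the presence of compound (16 h, 37C); signal taken as FRET fluorescence after 2 h with LiveBLAzer B/G substrate at room temperature.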

[17] = biological target: Androgen receptor (Homo sapiens) (UniProt P10275); experiment: qHTS assay to identify small molecule agonists of the androgen receptor (AR) signaling pathway (AID 743036; active means well fitted activation curve with a large enough effect in the signal ratio in the repeat runs, with a control signal flat, not every such curve was filed as active; the % refers to the signal ratio)
Summary of the method: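 AR-UAS-bla HEK293 cells, plated 4 h before dosing, were treated with compound for 16 h at 37C. beta-Lactamase reporter read after 2 h with LiveBLAzer B/G FRET substrate at room temperature.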

[18] = biological target: Androgen receptor (Homo sapiens) (UniProt P10275); experiment: qHTS assay to identify small molecule agonists of the androgen receptor (AR) signaling pathway using the MDA cell line (AID 743040; further: nearly all actives have a fitted effect of over 20% in size)
Summary of the method: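 Cell-based luciferase reporter: MDA-kb2, MMTV promoter (AR + GR response elements). 16 h compound exposure at 37C; ONE-Glo, 30 min RT, luminescence.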

[19] = biological target: Androgen receptor (Homo sapiens) (UniProt P10275); experiment: qHTS assay to identify small molecule antagonists of the androgen receptor (AR) signaling pathway using the MDA cell line (AID 743042; further: nearly all actives have a fitted effect of over 55% in size)
Summary of the method: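 MDA-kb2 cells (human breast carcinoma, stably carrying an MMTV-luciferase reporter responsive to AR and GR) were plated at 3,000 cells/well and preincubated 5 hr at 37C, then given compound plus R1881 agonist for 16 h. ONE-Glo luminescence was read.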

Chain of Androgen receptor (Homo sapiens) (P10275 whole entry, looked up): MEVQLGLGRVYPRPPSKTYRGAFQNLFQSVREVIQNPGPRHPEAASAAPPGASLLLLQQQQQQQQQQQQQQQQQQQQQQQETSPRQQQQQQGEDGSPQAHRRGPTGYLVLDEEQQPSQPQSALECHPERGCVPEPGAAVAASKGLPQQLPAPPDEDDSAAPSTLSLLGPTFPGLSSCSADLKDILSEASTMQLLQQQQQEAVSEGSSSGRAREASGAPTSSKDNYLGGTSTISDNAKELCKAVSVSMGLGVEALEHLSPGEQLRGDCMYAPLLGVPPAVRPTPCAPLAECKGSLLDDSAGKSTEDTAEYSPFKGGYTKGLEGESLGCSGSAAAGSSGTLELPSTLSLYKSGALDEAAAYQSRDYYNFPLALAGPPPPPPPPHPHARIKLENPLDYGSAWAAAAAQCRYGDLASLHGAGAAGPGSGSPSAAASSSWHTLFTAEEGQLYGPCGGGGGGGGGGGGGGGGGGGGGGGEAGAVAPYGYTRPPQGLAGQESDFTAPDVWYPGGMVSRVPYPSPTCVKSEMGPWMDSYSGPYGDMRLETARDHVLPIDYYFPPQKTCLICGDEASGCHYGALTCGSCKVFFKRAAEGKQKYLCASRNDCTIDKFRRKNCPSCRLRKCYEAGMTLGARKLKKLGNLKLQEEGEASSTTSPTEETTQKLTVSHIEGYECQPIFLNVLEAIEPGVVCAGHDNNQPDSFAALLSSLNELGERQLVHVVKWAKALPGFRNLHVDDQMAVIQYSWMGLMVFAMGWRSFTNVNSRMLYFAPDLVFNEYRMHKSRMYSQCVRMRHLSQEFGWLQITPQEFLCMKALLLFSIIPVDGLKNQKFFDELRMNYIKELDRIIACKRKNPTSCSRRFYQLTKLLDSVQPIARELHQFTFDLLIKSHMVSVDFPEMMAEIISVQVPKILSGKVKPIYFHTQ
Chain of Aromatase (Homo sapiens) (P11511 whole entry, looked up): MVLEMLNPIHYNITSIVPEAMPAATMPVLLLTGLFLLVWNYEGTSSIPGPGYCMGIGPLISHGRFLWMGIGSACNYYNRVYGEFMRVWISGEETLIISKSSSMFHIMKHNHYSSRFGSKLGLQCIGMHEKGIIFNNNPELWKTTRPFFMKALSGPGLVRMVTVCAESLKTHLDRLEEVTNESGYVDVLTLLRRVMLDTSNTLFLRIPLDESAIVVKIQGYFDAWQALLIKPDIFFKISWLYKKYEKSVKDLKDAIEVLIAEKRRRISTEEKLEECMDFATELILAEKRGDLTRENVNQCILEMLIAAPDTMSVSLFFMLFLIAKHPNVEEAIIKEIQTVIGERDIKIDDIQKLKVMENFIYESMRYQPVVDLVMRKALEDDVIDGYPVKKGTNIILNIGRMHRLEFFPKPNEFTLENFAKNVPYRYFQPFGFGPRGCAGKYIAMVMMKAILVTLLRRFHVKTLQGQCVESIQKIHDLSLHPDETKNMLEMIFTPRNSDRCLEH
Chain of Estrogen receptor (Homo sapiens) (P03372 whole entry, looked up): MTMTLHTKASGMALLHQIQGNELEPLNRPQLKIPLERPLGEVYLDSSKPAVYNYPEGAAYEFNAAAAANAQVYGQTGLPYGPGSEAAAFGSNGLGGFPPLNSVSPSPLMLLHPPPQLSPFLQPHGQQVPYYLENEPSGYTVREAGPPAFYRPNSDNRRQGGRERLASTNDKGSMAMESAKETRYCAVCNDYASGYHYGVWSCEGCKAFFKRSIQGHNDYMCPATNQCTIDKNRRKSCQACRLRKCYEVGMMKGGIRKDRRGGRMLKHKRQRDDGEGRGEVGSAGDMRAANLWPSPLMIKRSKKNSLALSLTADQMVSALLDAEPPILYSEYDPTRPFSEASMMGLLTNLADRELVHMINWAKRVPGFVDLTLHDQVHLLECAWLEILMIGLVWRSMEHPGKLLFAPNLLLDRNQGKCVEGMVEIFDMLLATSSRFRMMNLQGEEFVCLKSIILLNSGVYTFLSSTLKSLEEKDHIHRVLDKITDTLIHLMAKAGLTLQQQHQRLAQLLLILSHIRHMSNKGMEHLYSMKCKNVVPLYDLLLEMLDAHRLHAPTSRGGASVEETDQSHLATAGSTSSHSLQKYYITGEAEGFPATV

SMILES	outcome [1]	Potency [2]	Potency [3]	Potency [4]	Potency [5]	Potency [6]	Potency [7]	outcome [8]	Potency [9]	Potency (Aromatase (Homo sapiens))	Potency [10]	Potency [11]	Potency [12]	Potency [13]	Potency [14]	Potency [15]	outcome [16]	Potency [17]	Potency [18]	outcome [19]
ON=C1CCCCC1	inactive	inactive	inactive	inactive	inactive	inactive	inactive	inactive	inactive	inactive										
CC(=O)CC(=O)Nc1ccccc1C	inactive	inactive	inactive	inactive	inactive	inactive	inactive	inactive	inactive	inactive	inactive	inactive	inactive							
Cc1cccnc1		inactive	inactive	inactive	inactive	inactive	inactive		inactive	inactive										
CN(C)CCC(c1ccc(Cl)cc1)c1ccccn1 (stereo not given)		inactive	inactive	inactive	inactive	48.7 µM (active) and 48.6 µM (active)	inactive	inactive	inactive					inactive	24.4 µM (active) and 30.6 µM (active)					
CN(C)CCOCCN(C)C		inactive	inactive	inactive	inactive	inactive	inactive	inactive	inactive	inactive				inactive	inactive					
Cc1ccc(S(N)(=O)=O)cc1		inactive	inactive	inactive	inactive	inactive	inactive	inactive	inactive	inactive					inactive					
CC1=CC(=O)NS(=O)(=O)O1		inactive	inactive	inactive	inactive	inactive	inactive	inactive	inactive	inactive				inactive						
O=C(O)c1cc(O)c(O)c(O)c1		26.6 µM (active) and 30.9 µM (active)	26.6 µM (active) and 24.6 µM (active)	27.6 µM (active)	inactive	inactive	inactive	inactive	inactive	inactive	inactive	inactive	inactive	inactive						
C#C[C@]1(O)CC[C@H]2[C@@H]3CCC4=CC(=O)CC[C@@H]4[C@H]3CC[C@@]21C		inactive and 30.6 µM (active)	inactive and 27.3 µM (active)	27.3 µM (active)	inactive			inactive	inactive	inactive			inactive							
COc1ccc(NC(C)=O)cc1N		inactive	inactive	inactive	inactive	inactive	inactive	inactive	inactive	inactive	54.7 µM [activator] (active) and inactive	54.3 µM (active) and inactive	inactive	inactive		inactive				
CC(=O)OCC(=O)[C@@]12N=C(C)O[C@@H]1C[C@H]1[C@@H]3CCC4=CC(=O)C=C[C@]4(C)[C@H]3[C@@H](O)C[C@@]12C		inactive	inactive	inactive	inactive	inactive	inactive	inactive	inactive	inactive	inactive	16.8 µM (active)		inactive	inactive					
C/C=C1/CC2C=CC1C2 (stereo not given)		inactive	inactive	inactive	inactive	inactive	inactive	inactive	inactive	inactive	inactive	inactive	inactive	inactive	inactive					
CC(O)COCC(C)O (stereo not given)		inactive	inactive	inactive	inactive	inactive	inactive		inactive	inactive	inactive	inactive	inactive	inactive		inactive				
C[Si](O[Si](C)(C)C)O[Si](C)(C)C		inactive	inactive	inactive	inactive	inactive	inactive	inactive	inactive	inactive				inactive			inactive	inactive	inactive	inactive
CC1=CCC2CC1C2(C)C (stereo not given)		inactive	inactive	inactive	inactive	inactive	inactive	inactive	inactive	inactive	inactive	inactive	inactive		inactive					
CCCCC(CC)CO (stereo not given)		inactive	inactive	inactive	inactive	inactive	inactive	inactive	inactive	inactive					inactive					
O=P(OC(CCl)CCl)(OC(CCl)CCl)OC(CCl)CCl		43.3 µM (active)	30.5 µM (active) and 19.3 µM (active)	54.2 µM (active) and 61.1 µM (active)	inactive	61.1 µM (active)	inactive	inactive	inactive		inactive	inactive	inactive							
Nc1ccccc1[N+](=O)[O-]		inactive	inactive	inactive	inactive	inactive	inactive	inactive	inactive	inactive					inactive					
O=S1(=O)CC=CC1		inactive	inactive	inactive	inactive	inactive	inactive	inactive	inactive	inactive	inactive	inactive	inactive	inactive	inactive					
Cc1cccc(O)c1		inactive	inactive	inactive	inactive	inactive	inactive		inactive	inactive	inactive	inactive	inactive	inactive	inactive					
CCc1ccc(CCOc2ccc(CC3SC(=O)NC3=O)cc2)nc1 (stereo not given)		inactive and 68.6 µM (active)	inactive and 68.6 µM (active)	11.9 µM (active) and 61.1 µM (active)	inactive		inactive	inactive	inactive	inactive	inactive		inactive	inactive	inactive					

SMILES	outcome [1]	Potency [2]	Potency [3]	Potency [4]	Potency [5]	Potency [6]	Potency [7]	outcome [8]	Potency [9]	Potency (Aromatase (Homo sapiens))	Potency [10]	Potency [11]	Potency [12]	Potency [13]	Potency [14]	Potency [15]	outcome [16]	Potency [17]	Potency [18]	outcome [19]
O=C(O)c1cc(=O)c2c(OCC(O)COc3cccc4oc(C(=O)O)cc(=O)c34)cccc2o1		inactive	inactive	inactive	inactive			inactive	inactive	inactive	inactive	inactive	inactive							
CCCCCOC(C)=O		inactive	inactive and 68.6 µM (active)	inactive	inactive	inactive	inactive	inactive	inactive	inactive	inactive	inactive	inactive	inactive	inactive					
CCCCCCCCCC		inactive	inactive	inactive	inactive	inactive	inactive	inactive	inactive	inactive	inactive	inactive	inactive	inactive	inactive	inactive				
CCCCCCCCCCCCOCCO				inactive	inactive	inactive	inactive	inactive	inactive	inactive					inactive			inactive	inactive	inactive
CCCCCCCCCCCCS		inactive	inactive	inactive	inactive	inactive	inactive	inactive	inactive	inactive	inactive	inactive	inactive	inactive		inactive				
Oc1cccc2ccccc12		inactive	inactive	inactive	inactive	inactive	inactive	inactive	inactive					inactive	inactive					
O=C(O)CC(C(=O)O)C(CC(=O)O)C(=O)O (stereo not given)		inactive	inactive	inactive	inactive	inactive	inactive	inactive	inactive	inactive	inactive	inactive	inactive		inactive					
OCc1cccnc1		inactive	inactive	inactive	inactive		inactive	inactive	inactive	inactive	inactive	inactive	inactive		inactive					
CCCCC(CC)COC(=O)C(C#N)=C(c1ccccc1)c1ccccc1 (stereo not given)		11.9 µM (active)	inactive	13.3 µM (active) and inactive	inactive		inactive		inactive	inactive					inactive					
O=S(=O)(O)c1ccc2ccccc2c1		inactive and 54.6 µM (active)	inactive and 43.4 µM (active)	inactive and 54.6 µM (active)	inactive	inactive	inactive	inactive	inactive	inactive	inactive	inactive	inactive							
FC(F)(F)c1ccc(Cl)c(Cl)c1		inactive	inactive	inactive	inactive	inactive	inactive	inactive	inactive	inactive	inactive	inactive	inactive		inactive	inactive	inactive	inactive	inactive	inactive
O=C(O)c1ccc2c(c1)C(=O)OC2=O		inactive	inactive	inactive	inactive	inactive	inactive		inactive	inactive	inactive	inactive	inactive		inactive		inactive	inactive	inactive	inactive
COS(C)(=O)=O		inactive	inactive	inactive	inactive	inactive	inactive	inactive	inactive	inactive	inactive	inactive	inactive	inactive						
CCCCOC(=O)COc1ccc(Cl)cc1Cl		inactive	inactive	inactive	inactive	inactive	inactive	inactive	inactive	inactive				inactive						
CCCSc1ccc2nc(NC(=O)OC)[nH]c2c1		227 nM (active) and 1.09 µM (active)	359 nM (active) and 969 nM (active)	452 nM (active) and 1.09 µM (active)	inactive			inactive	inactive	inactive										
CCN(CC)c1ccc(C(=O)c2ccccc2C(=O)O)c(O)c1			inactive	inactive	inactive	inactive	inactive	inactive	inactive	inactive	inactive	17.3 µM (active) and 43.3 µM (active)			inactive	inactive				
O=C(OCCOCCOC(=O)c1ccccc1)c1ccccc1		inactive		inactive	inactive	inactive	inactive	inactive	inactive	inactive	inactive	inactive	inactive		inactive					
C=C(C)C(=O)OCCOCCOCCOC(=O)C(=C)C		inactive	inactive	inactive	inactive	inactive	inactive	inactive	inactive	inactive					inactive					
Cc1cnc(C(=O)NCCc2ccc(S(=O)(=O)NC(=O)NC3CCCCC3)cc2)cn1					inactive	inactive	inactive	inactive	inactive		inactive	inactive	inactive	inactive		inactive				
NNc1nncc2ccccc12								inactive	inactive	inactive				21.9 µM (active)						
